Positions count from the first letter of the chain named.
How the values were obtained:
Assay in all cases: yeast three-hybrid, YBZ-1, SC-Leu-His + 0.5 mM 3-AT, 4 days
Details in all cases: tags: N-Gal4 AD-HA kept; label: inside an RPR1-promoter hybrid RNA with tandem MS2 sites; ssRNA
PUM1 PUF domain R5-KGK = PUM1 PUF domain R5-KGK (Homo sapiens, UniProt Q14671 828-1176, C1007K;R1008G;Q1011K)
In short: (§1)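 Each repeat of the Pumilio-1 PUF domain was randomized at its three base-contacting residues, and these libraries were co-expressed from a centromeric plasmid with matching RNA elements in strain YBZ-1. After four days on SC-Leu (input) or SC-Leu-His + 0.5 mM 3-AT (selection), the repeat regions were PCR-amplified and Illumina-sequenced. The interaction score compares variant frequency between input and selection as a log change, computed in log2 with a pseudocount of 1 for absent variants.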

PUM1 PUF domain R5-KFR = PUM1 PUF domain R5-KFR (Homo sapiens, UniProt Q14671 828-1176, C1007K;R1008F;Q1011R)
In short: as §1

PUM1 PUF domain R5-RHL = PUM1 PUF domain R5-RHL (Homo sapiens, UniProt Q14671 828-1176, C1007R;R1008H;Q1011L)
In short: as §1

PUM1 PUF domain R6-TWT = biological target: T1, PUM1 PUF domain R6-TWT (Homo sapiens, UniProt Q14671 828-1176, N1043T;Y1044W;Q1047T)
T1 sequence: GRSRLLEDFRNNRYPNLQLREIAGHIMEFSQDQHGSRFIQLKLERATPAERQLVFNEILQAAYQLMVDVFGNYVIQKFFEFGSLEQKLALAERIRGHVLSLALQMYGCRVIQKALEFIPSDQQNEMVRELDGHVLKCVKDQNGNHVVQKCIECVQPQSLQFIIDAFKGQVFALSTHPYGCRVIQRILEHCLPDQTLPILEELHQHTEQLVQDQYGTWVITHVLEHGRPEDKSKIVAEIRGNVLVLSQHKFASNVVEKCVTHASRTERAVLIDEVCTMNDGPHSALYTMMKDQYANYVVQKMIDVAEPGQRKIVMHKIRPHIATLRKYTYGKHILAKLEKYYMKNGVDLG
In short: as §1

PUM1 PUF domain R5-HRE = PUM1 PUF domain R5-HRE (Homo sapiens, UniProt Q14671 828-1176, C1007H;Q1011E)
In short: as §1

PUM1 PUF domain R8-RRS = PUM1 PUF domain R8-RRS (Homo sapiens, UniProt Q14671 828-1176, N1122R;Y1123R;Q1126S)
In short: as §1

PUM1 PUF domain R6-CWV = biological target: T2, PUM1 PUF domain R6-CWV (Homo sapiens, UniProt Q14671 828-1176, N1043C;Y1044W;Q1047V)
T2 sequence: T1 sequence with T216C, T220V
In short: as §1

PUM1 PUF domain R6-CWW = biological target: T3, PUM1 PUF domain R6-CWW (Homo sapiens, UniProt Q14671 828-1176, N1043C;Y1044W;Q1047W)
T3 sequence: T1 sequence with T216C, T220W
In short: as §1

PUM1 PUF domain R8-ARR = PUM1 PUF domain R8-ARR (Homo sapiens, UniProt Q14671 828-1176, N1122A;Y1123R;Q1126R)
In short: as §1

PUM1 PUF domain R5-DYD = PUM1 PUF domain R5-DYD (Homo sapiens, UniProt Q14671 828-1176, C1007D;R1008Y;Q1011D)
In short: as §1

PUM1 PUF domain R4-SNA = PUM1 PUF domain R4-SNA (Homo sapiens, UniProt Q14671 828-1176, N971S;H972N;Q975A)
In short: as §1

PUM1 PUF domain R6-FWG = biological target: T4, PUM1 PUF domain R6-FWG (Homo sapiens, UniProt Q14671 828-1176, N1043F;Y1044W;Q1047G)
T4 sequence: T1 sequence with T216F, T220G
In short: as §1

PUM1 PUF domain R1-RRC = PUM1 PUF domain R1-RRC (Homo sapiens, UniProt Q14671 828-1176, S863R;Q867C)
In short: as §1

PUM1 PUF domain R7-KCQ = PUM1 PUF domain R7-KCQ (Homo sapiens, UniProt Q14671 828-1176, S1079K;N1080C;E1083Q)
In short: as §1

## GGCUAGAACUAGUGGAUCCCCCGGCGCCCGGCGGCUCGAGCCCGGGUAAGUGUUAAUAGUCUGCAUGCCGCCGGGCGCCAUGCCUGCAGGUCGACUCUAGAAAACAUG
PUM1 PUF domain R5-KGK
  binding signal: 1.81 log2 enrichment (interaction score)
PUM1 PUF domain R5-KFR
  binding signal: 4.62 log2 enrichment (interaction score)

## GGCUAGAACUAGUGGAUCCCCCGGCGCCCGGCGGCUCGAGCCCGGGUAAGUGUAAAUAGUCUGCAUGCCGCCGGGCGCCAUGCCUGCAGGUCGACUCUAGAAAACAUG
PUM1 PUF domain R5-RHL
  binding signal: 3.44 log2 enrichment (interaction score)
PUM1 PUF domain R6-TWT
  binding signal: 1.62 log2 enrichment (interaction score)
PUM1 PUF domain R5-HRE
  binding signal: 2.59 log2 enrichment (interaction score)
PUM1 PUF domain R5-KGK
  binding signal: 1.56 log2 enrichment (interaction score)
PUM1 PUF domain R8-RRS
  binding signal: 1.39 log2 enrichment (interaction score)
PUM1 PUF domain R6-CWV
  binding signal: 3.39 log2 enrichment (interaction score)
PUM1 PUF domain R6-CWW
  binding signal: 3.56 log2 enrichment (interaction score)
PUM1 PUF domain R8-ARR
  binding signal: 1.18 log2 enrichment (interaction score)
PUM1 PUF domain R5-KFR
  binding signal: 4.71 log2 enrichment (interaction score)
PUM1 PUF domain R5-DYD
  binding signal: 1.97 log2 enrichment (interaction score)
PUM1 PUF domain R4-SNA
  binding signal: 1.52 log2 enrichment (interaction score)
PUM1 PUF domain R6-FWG
  binding signal: 3.61 log2 enrichment (interaction score)

## GGCUAGAACUAGUGGAUCCCCCGGCGCCCGGCGGCUCGAGCCCGGGUAAGUGUAAAUUGUCUGCAUGCCGCCGGGCGCCAUGCCUGCAGGUCGACUCUAGAAAACAUG
PUM1 PUF domain R1-RRC
  binding signal: 2.93 log2 enrichment (interaction score)

## GGCUAGAACUAGUGGAUCCCCCGGCGCCCGGCGGCUCGAGCCCGGGUAAGCGUAAAUAGUCUGCAUGCCGCCGGGCGCCAUGCCUGCAGGUCGACUCUAGAAAACAUG
PUM1 PUF domain R8-RRS
  binding signal: 3.27 log2 enrichment (interaction score)
PUM1 PUF domain R8-ARR
  binding signal: 2.33 log2 enrichment (interaction score)

## GGCUAGAACUAGUGGAUCCCCCGGCGCCCGGCGGCUCGAGCCCGGGUAAGUCUAAAUAGUCUGCAUGCCGCCGGGCGCCAUGCCUGCAGGUCGACUCUAGAAAACAUG
PUM1 PUF domain R7-KCQ
  binding signal: 4.46 log2 enrichment (interaction score)

— publication PMC8384837, “Expanding the binding specificity for RNA recognition by a PUF domain”
